The list is not random: actives were taken first. Their share in the collection is about 3.1%.
KCC2 mod – KCC2 (human) Cl- transport modulation | Q9H2X9 | KCC2 cells, thallium flux FluoZin-2 fluorescence | B-score of Tl+ flux slope (higher = more flux/activation; lower = inhibition) at 10 µM | hit rate 2.2% among 190,000;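 active = thallium flux slope and its plate-corrected score both differing from the plate sample mean at a set confidence after two filtering rounds, in either direction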;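 also: slope of fluorescence scaled to starting intensity during 10 to 20 s after thallium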
PGE2 EP2 inh – inhibitors of human EP2 prostaglandin E2 receptor | P43116 | C6 glioma cells expressing human EP2, cAMP TR-FRET; cells stimulated with saturating PGE2 | inhibition, % at 25 µM | hit rate 0.52% among 260,000 | AID 1422;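 active = percent inhibition above 40 after rounding to a whole number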;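 also: rat C6 glioma host cells with rolipram phosphodiesterase inhibitor present; the protocol text gives 20 µM as final concentration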
Target sequence (P43116 whole entry, looked up): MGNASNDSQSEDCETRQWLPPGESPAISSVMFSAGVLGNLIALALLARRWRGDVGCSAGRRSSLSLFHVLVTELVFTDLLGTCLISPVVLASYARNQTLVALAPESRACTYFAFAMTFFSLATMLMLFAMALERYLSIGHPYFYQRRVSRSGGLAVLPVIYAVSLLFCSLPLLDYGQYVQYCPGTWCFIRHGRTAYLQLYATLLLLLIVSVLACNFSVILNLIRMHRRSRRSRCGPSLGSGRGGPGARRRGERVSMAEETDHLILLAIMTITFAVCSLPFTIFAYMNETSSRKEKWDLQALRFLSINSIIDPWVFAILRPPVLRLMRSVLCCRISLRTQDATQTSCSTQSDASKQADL
EP2 modulator – modulates human prostaglandin E2 receptor EP2 signaling; P43116; EP2-expressing cells, cAMP HTRF FRET, PGE2 co-stimulation; induction, % at 25 µM; hit rate 0.83% among 260,000;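 active = compounds whose cAMP rise, as percent of the full-agonist control response, exceeds 60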;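 also: rat C6 glioma line stably carrying human EP2 under a CMV promoter; the protocol text gives 20 µM as final concentration; 100% = response of wells given 1 µM PGE2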
S1P3 antagonist – S1P3 (human) receptor antagonism; inhibition, % at 4.98 µM; hit rate 0.27% among 170,000; CHO S1P3 NFAT-BLA reporter, FRET fluorescence, antagonist mode; Q99500; AID 485;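 active = inhibition above the plate cutoff, the mean inhibition of test wells on that plate plus 3 SD, cut at about 28% in these data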;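 also: cells challenged with S1P at its EC80 of 0.8 µM; blue over green emission ratio from cleaved BLA substrate after 4 h stimulation; 0% = S1P-stimulated wells and 100% = unstimulated DMSO-only wells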
Target sequence (Q99500 whole entry, looked up): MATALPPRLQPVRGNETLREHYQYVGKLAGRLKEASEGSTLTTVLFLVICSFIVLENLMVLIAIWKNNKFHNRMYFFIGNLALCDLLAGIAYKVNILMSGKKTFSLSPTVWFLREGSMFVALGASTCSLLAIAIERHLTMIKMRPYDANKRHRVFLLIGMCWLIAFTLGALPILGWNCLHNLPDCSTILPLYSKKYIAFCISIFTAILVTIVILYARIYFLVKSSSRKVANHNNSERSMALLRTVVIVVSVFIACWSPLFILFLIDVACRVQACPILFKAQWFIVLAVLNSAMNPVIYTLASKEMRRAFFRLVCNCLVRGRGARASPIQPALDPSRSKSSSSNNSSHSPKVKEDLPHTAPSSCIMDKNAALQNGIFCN
KCC2 secondary – confirmation of human KCC2 transport modulators | hit rate 15% among 3,700 | shares compounds with KCC2 mod | normalised thallium flux (F/F0 slope) at 10 µM | AID 1713 | HEK293-KCC2, thallium flux, FluoZin2 fluorescence; hits give high values;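 active = thallium flux slope above the same plate's solvent-only control mean plus 3 SD; inconclusive = the two replicate wells disagree; inactive = no significant difference from solvent-only control wells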
KCC2 bumet counter – bumetanide-insensitive thallium flux in KCC2 cells with ouabain, counter-screen | shares compounds with KCC2 mod | HEK293-KCC2 + bumetanide/ouabain, thallium flux FluoZin2; hits give high values | normalized thallium flux at 10 µM | hit rate 49% among 3,700;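 active = thallium entry rate above the same plate's blocked-transporter control wells by more than 3 SD; inconclusive = the two repeat wells disagree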;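 also: raw slope of fluorescence over initial fluorescence between 10 and 20 s after thallium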
KCC2 secondary2 – confirmation of human KCC2 transport modulators | shares compounds with KCC2 mod | HEK293-KCC2, thallium flux FluoZin2 fluorescence; actives lie on both sides; F/F0 rise rate, 10–20 s post-thallium | normalized thallium flux at 10 µM | hit rate 23% among 3,700;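 active = thallium flux slope more than 3 SD above or below the plate's solvent-only control mean, mostly below; inconclusive = the two repeat wells disagreed; inactive = no significant shift from solvent-only controls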;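 also: raw slope with 0.1% DMSO as baseline and bumetanide as block control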
HEK293 Tl flux – parental HEK flux effect, counter-screen; shares compounds with KCC2 mod; thallium flux rate (normalised fluorescence) at 10 µM; hit rate 46% among 3,700; HEK293 parental cells, thallium flux FluoZin2, ouabain; baseline-ratio fluorescence slope, 10–20 s after thallium; AID 1716;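 active = thallium flux rate significantly above the same plate's solvent-only control wells, beyond their mean plus 3 SD; inconclusive = the two replicate wells gave conflicting results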
KCC2 retest ouab – confirmation of human KCC2 modulators with ouabain. shares compounds with KCC2 mod. HEK293-KCC2, thallium flux FluoZin2 fluorescence; bidirectional: low = inhibitor, high = activator. raw Tl+ flux slope (below DMSO = inhibition, above = activation) at 10 µM. hit rate 48% among 3,700;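 active = thallium flux slope beyond 3 SD from same-plate DMSO control mean in most replicates, usually higher, sometimes lower; inconclusive = repeat tests gave conflicting results; inactive = no significant difference from controls in most replicates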;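 also: slope of initial-normalized fluorescence between seconds 10 and 20 after thallium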
HEK293 Tl flux2 – parental HEK flux effect, counter-screen 2; shares compounds with KCC2 mod; HEK293 parental, thallium flux FluoZin-2 fluorescence slope; thallium flux slope at 10 µM; hit rate 33% among 3,700;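 active = thallium flux slope above the same plate's solvent-control mean plus 3 SD in both duplicate wells; inconclusive = duplicate wells that disagreed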;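 also: run without ouabain in cells lacking the KCC2 cotransporter; slope of fluorescence scaled to its starting value between 10 and 20 s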
* marks the source's active call; other numbers are inactive results; ? = inconclusive; nt = not tested or not shown.

SMILES	KCC2 mod	PGE2 EP2 inh	EP2 modulator	S1P3 antagonist	KCC2 secondary	KCC2 bumet counter	KCC2 secondary2	HEK293 Tl flux	KCC2 retest ouab	HEK293 Tl flux2
CCOC(=O)c1cc2sccc2n1CC(=O)NC1CCCCC1C (configuration not stated)	nt	8	1	nt	nt	nt	nt	nt	nt	nt
c1ccc(CCc2nn3c(Cc4ccccc4)nnc3s2)cc1	-2.7*	6	-9	-4	0.0073	0.0062	0.032	0.0065	0.018*	0.011
Cc1nc2c(-c3ccccc3)c(C)[nH]n2c(=O)c1Cc1ccccc1	4.9*	9	-38	6	0.0072	0.02*	0.031	0.015*	?	0.016*
O=C(CN1CCC(c2ccc3c(c2)OCO3)CC1)N1CCCCC1	nt	nt	-17	nt	nt	nt	nt	nt	nt	nt
CN1CCN(C(=O)c2cc(COc3c(F)cccc3F)on2)CC1c1ccccc1 (configuration not stated)	-4*	9	-11	4	0.0071	0.0047	0.033	0.0067	0.015*	0.012
CC(C)Cn1c(SCC(=O)Nc2cccc(S(N)(=O)=O)c2)nc2ccccc2c1=O	5.7*	10	-60	-5	0.0094	0.018*	0.03	0.0095*	?	0.011*
COCCCn1c(SCC(=O)Nc2ccccc2)nnc1-c1cccs1	nt	11	3	nt	nt	nt	nt	nt	nt	nt
Clc1ccc(Oc2nc(N3CCOCC3)nc(N3CCOCC3)n2)cc1	7.6*	12	19	nt	0.0091	0.0068	0.03	0.0074	0.021	?
CCN(CC)c1ccc(NC(=O)COC(=O)COc2ccccc2[N+](=O)[O-])cc1	-6.8*	8	4	-3	0.0096	0.0058	0.035	0.0039	0.019	0.012
Cc1cccc(N2CCN(C(c3nnnn3C3CCCC3)C(C)C)CC2)c1C (configuration not stated)	nt	12	32	nt	nt	nt	nt	nt	nt	nt
CCOc1ccc(OCC)c(NC(=O)CN2CCN(c3ccccc3OC)CC2)c1	nt	21	9	nt	nt	nt	nt	nt	nt	nt
O=S(=O)(NC1CCCCC1)c1ccc(S(=O)(=O)N2CCCCCC2)cc1	nt	10	-73	nt	nt	nt	nt	nt	nt	nt
O=C(NCc1ccc2c(c1)OCO2)c1ccc(COc2cc(Cl)ccc2Cl)o1	-5.7*	5	-20	nt	0.0077	0.0043	0.023*	0.0069	0.015*	0.0095
CCOC(=O)N1CCN(Cc2nc(N)nc(Nc3ccc(Oc4ccccc4)cc3)n2)CC1	-4.1*	12	-15	-25	0.0065	0.0038	0.028	0.0073	0.017	0.0096
Cc1ccc(C(C#N)c2ccc3c(C(F)(F)F)cc(C(F)(F)F)nc3n2)cc1 (configuration not stated)	13*	13	-3	nt	0.022*	0.065*	?	0.017*	0.033*	0.016*
O=S(=O)(NC(=S)NC1CCCCC1)c1ccc(Cl)cc1	11*	3	-6	-5	0.017	0.02*	0.032	0.02*	0.025*	0.022*
CCN1/C(=C/c2cc[n+](CCCS(=O)(=O)[O-])c3ccccc23)Sc2ccccc21	-0.049	8	-3	-54	nt	nt	nt	nt	nt	nt
COC(C(=O)N1CCCC(c2ncncc2-c2cc(C)no2)C1)c1ccccc1 (configuration not stated)	nt	nt	-25	nt	nt	nt	nt	nt	nt	nt
O=C(NC(=S)NCC1CCCO1)c1ccc(Cl)cc1Cl (configuration not stated)	9*	2	2	-1	0.0097	0.029*	0.029	0.011*	?	0.0094
O=C(c1cccc2ccccc12)N1CCN(S(=O)(=O)Cc2ccccc2)CC1	nt	15	-135	nt	nt	nt	nt	nt	nt	nt
C=CCOc1ccccc1CN1CCc2c(nc(C)[nH]c2=O)C1	nt	6	-23	nt	nt	nt	nt	nt	nt	nt
CCOc1ccc(-n2c(SCC(=O)Nc3ccc(F)cc3)nnc2-c2cccnc2)cc1	nt	11	-18	nt	nt	nt	nt	nt	nt	nt
Cn1cc(Br)c(C(=O)Nc2c(F)c(F)c(F)c(F)c2F)n1	-3.6*	11	6	-15	?	?	0.037	0.0077	0.023	0.011
NC(N)=N/N=C/c1ccc2cccc(OCc3ccccc3)c2n1	-0.028	22	-23	2	nt	nt	nt	nt	nt	nt
S=c1[nH]nc(-c2cccnc2)n1/N=C/c1cccs1	0.068	6	19	nt	nt	nt	nt	nt	nt	nt
SMILES	KCC2 mod	PGE2 EP2 inh	EP2 modulator	S1P3 antagonist	KCC2 secondary	KCC2 bumet counter	KCC2 secondary2	HEK293 Tl flux	KCC2 retest ouab	HEK293 Tl flux2
CCCCCCCCNC(=O)C(CCC(=O)OCc1ccccc1)NC(C)=O (configuration not stated)	nt	12	0	nt	0.0056	0.0043	0.023*	?	0.013*	0.0099
COCCNS(=O)(=O)c1ccc2c(c1)NC(=O)C(C)(C)O2	nt	3	0	nt	nt	nt	nt	nt	nt	nt
CCOc1ccccc1CNC(=O)C1CCN(c2nc3ccccc3o2)CC1	nt	nt	23	-11	0.017	?	?	0.007	0.014	0.0097
O=C(NC(=S)Nc1cccc([N+](=O)[O-])c1)c1ccccc1	12*	10	-41	-4	0.0093	0.03*	0.033	?	0.024	?
CC(C)CCNC(=O)C(c1ccco1)N(Cc1ccccc1)C(=O)c1snc(C(N)=O)c1N (configuration not stated)	-0.4	12	-3	18	nt	nt	nt	nt	nt	nt
COc1ccc(C(=O)N2CCN(C(=O)c3cccc(OC)c3OC)CC2)cc1	nt	6	-13	nt	nt	nt	nt	nt	nt	nt
Cn1c(CN2CCOCC2)nnc1SCC(=O)Nc1ccc2c(c1)OCO2	nt	7	-1	nt	nt	nt	nt	nt	nt	nt
O=C(c1cc(COc2ccc(F)cc2Cl)on1)N1CCC(OCc2cccnc2)CC1	nt	1	-24	-17	0.0081	0.0064	0.028	0.007	0.03*	0.01
Cc1cccc(C)c1NC(=O)Cn1cc(C(=O)C(C)(C)C)c2ccccc21	nt	9	-12	nt	nt	nt	nt	nt	nt	nt
C/C(=N\NC(=O)c1ccc([N+](=O)[O-])c(C)c1)c1ccccc1Cl	12*	9	13	7	?	0.046*	0.038	?	0.041*	?
CCc1ccc(S(=O)(=O)NC(=S)NC2CCCCC2)cc1	32*	3	1	-21	0.026*	0.071*	?	0.05*	0.06*	0.018*
c1ccc(CCCNc2ncnc3nc[nH]c23)cc1	-0.24	12	-29	-9	nt	nt	nt	nt	nt	nt
CN(C)c1ccc(C(=C2C=CC(=[N+](C)C)C=C2)c2ccc(N(C)C)cc2)cc1	nt	29	-73	nt	nt	nt	nt	nt	nt	nt

Screening results as filed in PubChem BioAssay.
